Reference: PubChem BioAssay AID504427 (National Center for Advancing Translational Sciences (NCATS), 2011)
Some of the results follow. Active and inactive are the calls of the source.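 The calls were made as follows: active = compound that inhibits Clk2 kinase in the dose series, with an IC50 potency reported; inactive = no inhibition seen.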

molecular target: Dual specificity protein kinase CLK2 (Homo sapiens) (UniProt P49760); assay: Kinase Inhibition Study on Inhibitors of CDC-like Kinase 2 (Reaction Biology data); details: Reaction Biology kinase assay, 10 uM ATP
Description: NIH Molecular Libraries Probe Production Centers Network [MLPCN] NIH Chemical Genomics Center [NCGC] MLPCN Grant: 1R03MH084827-01 Assay Submitter (PI): Tom Misteli NCGC Assay Overview: Alternative splicing of pre-mRNAs plays a major role in the regulation of eukaryotic gene expression. Alternative splicing is now thought to be one of the primary reasons for the complexity of higher organisms leading to an average of three protein isoforms per gene. Aberrant splicing can lead to a number of diseases and is known to play a role in rare genetic diseases such as progeria syndrome. Hutchinson-Gilford Progeria Syndrome (HGPS) is a pediatric premature aging disease caused by a spontaneous mutation in the lamin A/C (LMNA) gene due to a single point mutation in the lamin A gene effecting 1 in 4 million people. To identify both specific splicing modulators of the lamin A gene as well as general splicing modulators, a cell-based HTS assay was developed using a minigene reporter system (AIDs, 1459 & 1487). […] This AID summarizes the characterization of lead compounds in Clk2.
All kinase reactions were performed using 10 uM ATP in the assay. 100% activity was taken from kinase reactions with DMSO alone (the vehicle used for compound stock solutions).

Chain of Dual specificity protein kinase CLK2 (Homo sapiens) (P49760 whole entry, looked up, canonical isoform): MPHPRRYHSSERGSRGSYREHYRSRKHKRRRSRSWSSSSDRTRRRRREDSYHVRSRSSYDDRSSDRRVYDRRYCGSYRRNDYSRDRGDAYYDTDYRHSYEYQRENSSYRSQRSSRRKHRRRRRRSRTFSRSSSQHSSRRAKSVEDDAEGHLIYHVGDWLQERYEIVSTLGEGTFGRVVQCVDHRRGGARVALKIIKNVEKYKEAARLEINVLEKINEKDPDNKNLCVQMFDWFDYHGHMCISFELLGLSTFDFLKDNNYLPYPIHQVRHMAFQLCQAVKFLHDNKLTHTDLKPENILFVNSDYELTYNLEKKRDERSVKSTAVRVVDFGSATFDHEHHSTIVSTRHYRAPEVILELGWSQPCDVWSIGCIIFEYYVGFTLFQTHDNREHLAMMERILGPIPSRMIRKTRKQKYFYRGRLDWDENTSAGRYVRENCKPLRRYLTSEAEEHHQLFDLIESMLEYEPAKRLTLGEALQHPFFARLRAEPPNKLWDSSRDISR

Potency, active:
c1nc(N2CCOCC2)c2cc(-c3ccc4c(c3)OCO4)ccc2n1 1.67 µM
c1coc(CCNc2ncnc3ccc(-c4ccc5c(c4)OCO5)cc23)c1 0.801 µM
CN(Cc1cncn1C)c1ncnc2ccc(-c3ccc4c(c3)OCO4)cc12 15 µM
CC(Nc1ncnc2ccc(-c3ccc4c(c3)OCO4)cc12)c1ccco1 (centres undefined) 8.37 µM
